{"source": "paper PMC6792352", "about": "“Limited Chemical Structural Diversity Found to Modulate Thyroid Hormone Receptor in the Tox21 Chemical Library” (Environmental Health Perspectives, 2019)", "note": "Where a name gives a salt, the structure may show the parent alone.", "data": [{"tested_on": "thyroid hormone receptor (endogenous TRα and TRβ)", "set-up": "species or system GH3-TRE-Luc (rat pituitary); GH3-TRE-Luc luciferase reporter, antagonist mode against 1 nM T3, loss of signal, qHTS", "details": "read-out: Average AC50 (uM) GH3-TRE-Antag, antagonist mode, 1 nM T3, no GH3 cytotoxicity hit", "units": {"AC50": "µM"}, "values": [{"compound": "C#C[C@]1(O)C=C[C@H]2[C@@H]3CCC4=CC(=O)CC[C@@H]4[C@H]3CC[C@@]21CC", "note": "[Gestodene]", "AC50": 15.5}, {"compound": "CC(C)(C)NCC(O)COc1ccc(NC(=O)NC2CCCCC2)cc1", "note": "(stereo not shown) [Talinolol]", "AC50": 26.4}, {"compound": "Cc1cccc(C(C)(C)C)c1O", "note": "[2-tert-Butyl-6-methylphenol]", "AC50": 75.7}, {"compound": "CCCCCc1ccco1", "note": "[2-Pentylfuran]", "AC50": 61.2}, {"compound": "CC(CN1CC(=O)NC(=O)C1)N1CC(=O)NC(=O)C1", "note": "(stereo not shown) [ICRF-159]", "AC50": 33.9}, {"compound": "CC(C)CCOC(=O)/C=C/c1ccccc1", "note": "[3-Methylbutyl cinnamate]", "AC50": 81.8}, {"compound": "O=C(c1ccc(O)cc1O)c1ccc(O)cc1O", "note": "[2,2',4,4'-Tetrahydroxybenzophenone]", "AC50": 39.2}, {"compound": "CNc1cc(OC)c(C(=O)N[C@@H]2CCN(Cc3ccccc3)[C@@H]2C)cc1Cl", "note": "(racemic) [Nemonapride]", "AC50": 36.4}, {"compound": "C#C[C@]1(O)CC[C@H]2[C@@H]3CCC4=CC(=O)CCC4=C3C=C[C@@]21CC", "note": "[Gestrinone]", "AC50": 24.3}, {"compound": "CCCc1c(OCCCOc2ccc(OCC(=O)O)cc2)ccc(C(C)=O)c1O", "note": "[4-[3-(4-Acetyl-3-hydroxy-2-propylphenoxy)propoxy]phenoxy-acetic acid]", "AC50": 85.9}, {"compound": "CCCCCCCCCCCCCC(=O)OCC(O)CO", "note": "(stereo not shown) [Tetradecanoic acid, 2,3-dihydroxypropyl ester]", "AC50": 61.9}, {"compound": "Cc1ccc(Nc2nccc(N(C)c3ccc4c(C)n(C)nc4c3)n2)cc1S(N)(=O)=O", "note": "[Pazopanib]", "AC50": 14}, {"compound": "CCCCC(CC)C(=O)OCCOCCOCCOCCOC(=O)C(CC)CCCC", "note": "(stereo not shown) [Tetraethylene glycol di(2-ethylhexanoate)]", "AC50": 82.3}, {"compound": "CCOC(=O)C(C)Oc1ccc(Oc2cnc3cc(Cl)ccc3n2)cc1", "note": "(stereo not shown) [Quizalofop-ethyl]", "AC50": 78.2}, {"compound": "CSc1ccc(/C=C2/C(C)=C(CC(=O)O)c3cc(F)ccc32)cc1", "note": "[Sulindac sulfide]", "AC50": 24}, {"compound": "O=C(Nc1ccccc1-c1ccc(Cl)cc1)c1cccnc1Cl", "note": "[Boscalid]", "AC50": "> 100"}, {"compound": "O=C(O)Cc1sc(-c2ccccc2)nc1-c1ccc(Cl)cc1", "note": "[Fentiazac]", "AC50": "> 50"}, {"compound": "CC(C)=CCC/C(C)=C/CC/C(C)=C/CC/C(C)=C/CC1=C(C)C(=O)c2ccccc2C1=O", "note": "[Menatetrenone]", "AC50": 24.9}, {"compound": "OC(CCCN1CCCCC1)(c1ccccc1)c1ccccc1", "note": "[Diphenidol]", "AC50": 19}, {"compound": "CCCCC(CC)COC(=O)/C=C/c1ccc(OC)cc1", "note": "(stereo not drawn) [2-Ethylhexyl trans-4-methoxycinnamate]", "AC50": "> 90"}, {"compound": "CCCCCCCCCCCCCCC(Br)C(=O)O", "note": "(stereo not shown) [2-Bromohexadecanoic acid]", "AC50": 53.6}, {"compound": "CCCCCCCCc1ccc(S(=O)(=O)O)cc1", "note": "[Sodium 4-octylbenzenesulfonate]", "AC50": 53}, {"compound": "COc1cccc(N)c1", "note": "[3-Methoxyaniline]", "AC50": 80.8}, {"compound": "C#CCC(Cc1cnc2nc(N)nc(N)c2n1)c1ccc(C(=O)N[C@@H](CCC(=O)O)C(=O)O)cc1", "note": "(stereo partly shown) [Pralatrexate]", "AC50": 0.687}, {"compound": "C[C@]12CC[C@@H]3c4ccc(O)cc4CC[C@H]3[C@@H]1CC[C@@H]2O", "note": "[17beta-Estradiol]", "AC50": 31.7}, {"compound": "O=C(Oc1ccccc1)c1ccc2ccccc2c1O", "note": "[Phenyl 1-hydroxy-2-naphthoate]", "AC50": 84.9}, {"compound": "O=C1CCCCCCCCCCOCCCCO1", "note": "[12-Oxahexadecanolide]", "AC50": 43.5}, {"compound": "CC(C)=CC1C(C(=O)OC(C#N)c2cccc(Oc3ccccc3)c2)C1(C)C", "note": "(stereo not shown) [Cyphenothrin]", "AC50": 79.9}, {"compound": "CC(C)N(C(=O)COc1nnc(C(F)(F)F)s1)c1ccc(F)cc1", "note": "[Flufenacet]", "AC50": 53.2}, {"compound": "Cc1c(Nc2ncccc2C(=O)O)cccc1C(F)(F)F", "note": "[Flunixin meglumine]", "AC50": 2.85}, {"compound": "Brc1cc(-c2ccc(Br)c(Br)c2Br)cc(Br)c1Br", "note": "[Polybrominated biphenyls (PBB)]", "AC50": 51.8}, {"compound": "Cn1c(=O)c2[nH]c(Br)nc2n(C)c1=O", "note": "[8-Bromotheophylline]", "AC50": 24.8}, {"compound": "CCCCCCCCCCCCCOS(=O)(=O)O", "note": "[Sodium tridecyl sulfate]", "AC50": 67.6}, {"compound": "Cc1nc2ccccn2c(=O)c1CCN1CCC(C(=O)c2ccc(F)cc2)CC1", "note": "[Pirenperone]", "AC50": 47}, {"compound": "CCOC(=O)C1=NN(c2ccccc2)C(=O)C1", "note": "[Ethyl 5-oxo-1-phenyl-4,5-dihydro-1H-pyrazole-3-carboxylate]", "AC50": 47.8}, {"compound": "CC1(C)N=C(N)N=C(N)N1c1ccc(Cl)cc1", "note": "[Cycloguanil hydrochloride]", "AC50": 28.6}, {"compound": "CN(C)CCN1C(=O)c2ccccc2N(C)c2ccccc21", "note": "[Dibenzepin hydrochloride]", "AC50": 36.6}, {"compound": "C[C@@H]1C[C@H]2[C@@H]3C[C@H](F)C4=CC(=O)C(Cl)=C[C@]4(C)[C@@]3(F)[C@@H](O)C[C@]2(C)[C@@]1(O)C(=O)CO", "note": "[Halometasone hydrate]", "AC50": 33.2}, {"compound": "CC[C@H](C)C(=O)O[C@H]1C[C@H](O)C=C2C=C[C@H](C)[C@H](CC[C@@H](O)C[C@@H](O)CC(=O)O)[C@H]21", "note": "[Pravastatin sodium]", "AC50": 18.4}, {"compound": "C[C@]12C[C@H](O)[C@H]3[C@@H](CCC4=CC(=O)CC[C@@]43C)[C@@H]1CC[C@@H]2C(=O)CO", "note": "[Corticosterone]", "AC50": "> 50"}]}]}
